From PubChem BioAssay
CYP2C19 inh = blockers of cytochrome P450 2C19 activity – biochemical, luminescence, ADME assay, primary screen; P33261; CYP2C19 Supersomes, luciferin-H EGE luminescence, 30 min; inhibition, % at 5 µM; actives 21% (n = 96,000); AID 778, 2007;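 active = CYP2C19 inhibition above a set limit at 5 µM in the primary screen, cut at about 50% in these data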
Target sequence (P33261 whole entry, looked up): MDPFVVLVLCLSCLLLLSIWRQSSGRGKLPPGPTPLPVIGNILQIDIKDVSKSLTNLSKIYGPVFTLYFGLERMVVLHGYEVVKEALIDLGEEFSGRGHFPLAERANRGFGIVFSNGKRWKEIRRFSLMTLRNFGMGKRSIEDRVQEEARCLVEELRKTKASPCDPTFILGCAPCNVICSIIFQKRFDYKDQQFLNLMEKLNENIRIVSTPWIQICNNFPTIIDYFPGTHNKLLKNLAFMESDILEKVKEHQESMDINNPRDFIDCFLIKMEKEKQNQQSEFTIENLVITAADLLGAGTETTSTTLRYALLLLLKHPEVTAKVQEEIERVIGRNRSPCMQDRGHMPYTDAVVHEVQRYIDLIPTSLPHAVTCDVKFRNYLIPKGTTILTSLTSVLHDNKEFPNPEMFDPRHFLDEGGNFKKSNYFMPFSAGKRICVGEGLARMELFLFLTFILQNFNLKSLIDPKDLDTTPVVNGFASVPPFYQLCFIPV
CYP2C9 inh = blockers of cytochrome P450 2C9 activity – biochemical, luminescence, ADME assay, primary screen; inhibition, % at 5 µM; P11712; CYP2C9 Supersomes, luciferin-H conversion; actives 20% (n = 96,000);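 active = blocking of liver enzyme CYP2C9 beyond about 50% at 5 µM, limit read from the data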
D1 allo mod = D1 CRE-luciferase signal change, two-sided – cell-based, HEK293 D1, dopamine EC30, D1 allosteric modulator project, primary screen. D(1A) dopamine receptor (Homo sapiens), P21728. dopamine EC30 potentiation; actives deviate in either direction. B-score at 10 µM. actives 5.9% (n = 58,000). AID 641, 2007;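 active = luminescence count or its row- and column-corrected plate score outside the 99.7% band of the plate's sample wells, on either side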
DAT uptake mod = changed hDAT dopamine uptake under cocaine IC80, either direction, primary screen, cocaine antagonist project, cell-based, LLC-PK1 hDAT, [14C]-dopamine uptake, MLSMR | B-score at 10 µM | actives 1.3% (n = 110,000) | LLC-PK1 hDAT cells, [14C]-dopamine uptake with cocaine IC80; actives deviate in either direction;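 active = Z score or B-score, a plate-position-corrected score, falls beyond the plate's 99.7% confidence bounds, in either direction; inactive = both scores lie inside the 99.7% bounds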
CYP2C9 activ = human CYP2C9 activators, primary screen, biochemical, luminescence. activation factor at 5 µM. recombinant CYP2C9, luciferin-H conversion; active compounds read high; factor 1 = untreated enzyme, 0 = blocked. actives 1.4% (n = 96,000);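 active = activation factor of 2 or more for CYP2C9 at a 5 µM dose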
CYP2C19 act = human CYP2C19 activators, primary screen, biochemical, luminescence; Cytochrome P450 2C19 (Homo sapiens), P33261; 96,000 tested, under 10 active; activation factor at 5 µM; recombinant CYP2C19, luciferin-H EGE luminescence; active compounds read high; 0 = fully inhibited enzyme, 1 = untreated enzyme;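 active = activation factor of at least 2 at 5 µM in the primary screen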
Of the large screens only hits and unclear results are named; the others gave an inactive call. Sampled rows, rich in hits. Any-hit rate of the full collection: about 28%.

CCCCn1c(=S)[nH]c2c(oc3ccc(Cl)cc32)c1=O	none (no result: CYP2C19 inh, CYP2C9 inh, CYP2C9 activ, CYP2C19 act)
CCc1noc(C)c1C(=O)Nc1ncc(C)s1	none
COc1ccc(N=C2SC(C(=O)N3CCN(c4ccccc4)CC3)CC(=O)N2C)cc1 (configuration not stated)	none (no result: CYP2C19 inh, CYP2C9 inh, D1 allo mod, CYP2C9 activ, CYP2C19 act)
O=C(c1cccc(C(F)(F)F)c1)N1CCOC12CCN(c1ncc(C(F)(F)F)cc1Cl)CC2	none (no result: D1 allo mod)
CCC(N)C12CC3CC(CC(O)(C3)C1)C2 (configuration not stated)	none (no result: CYP2C19 inh, CYP2C9 inh, D1 allo mod, CYP2C9 activ, CYP2C19 act)
O=C(CCCC(=O)OCC(F)(F)C(F)F)Nc1nccs1	CYP2C19 inh 51.3, CYP2C9 inh 60.3
CCCN1C(=O)C(O)(CC(=O)c2ccc3c(c2)OCCO3)c2ccccc21 (configuration not stated)	CYP2C19 inh 75.6
CCc1ccccc1N1CSC2=C(C#N)C(c3ccccc3F)CC(=O)N2C1 (configuration not stated)	CYP2C19 inh 82, CYP2C9 inh 94
O=C(Nc1ccc(Cl)cc1)NC1CCCCC1	none (no result: D1 allo mod)
O=C1NC(Cc2c[nH]c3ccccc23)C(=O)N1CCOc1ccccc1 (configuration not stated)	CYP2C19 inh 82, CYP2C9 inh 57
COc1ccc(/C=C/C(=O)c2ccc(NC(=O)c3cccs3)cc2)cc1OC	CYP2C9 inh 72 (no result: D1 allo mod)
NC(=O)CN1CCN(C(=O)Nc2ccccc2)CC1	none
COc1ccc(NC(=O)c2ccccc2NC(=O)c2ccco2)c(OC)c1	CYP2C9 inh 59
Cn1c2ccccc2c2ncn(Cc3ccco3)c(=O)c21	CYP2C19 inh 69.4, CYP2C9 inh 59.5
N#Cc1cn(CCOc2ccccc2F)c2ccccc12	CYP2C19 inh 98, CYP2C9 inh 100
N#Cc1cc2c(nc1SCc1ccc(Cl)cc1)CCCC2	none (no result: CYP2C19 inh, CYP2C9 inh, D1 allo mod, CYP2C9 activ, CYP2C19 act)
COc1ccc(CCN2CC(O)=C(c3nc4ccccc4c(=O)[nH]3)C2=N)cc1OC	CYP2C19 inh 69
Cc1ccccc1NC(=S)NCc1cccs1	none (no result: D1 allo mod)
CC12CCC(C(=O)N3CCCc4ccccc43)(CC1=O)C2(C)C (configuration not stated)	none
CC(C)CNCC(=O)N1c2ccccc2Sc2ccccc21	none (no result: D1 allo mod)
O=C1CC(N2CCN(S(=O)(=O)c3ccc(Cl)cc3)CC2)C(=O)N1CCc1ccccc1 (configuration not stated)	none (no result: CYP2C19 inh, CYP2C9 inh, D1 allo mod, CYP2C9 activ, CYP2C19 act)
Cc1onc(-c2ccccc2Cl)c1C(=O)Nc1nnc(C(C)C)s1	CYP2C9 inh 59.3 (no result: D1 allo mod)
CC1(C)CC2CC(C)(CN2CC(=O)C(C#N)c2ccccc2)C1 (configuration not stated)	CYP2C19 inh 80
CCCCC1(C)NC(=O)c2c(C)sc(C(=O)OCC)c2N1 (configuration not stated)	CYP2C9 inh 94 (no result: D1 allo mod)
O=C(C[n+]1ccc(C(=O)N/N=C/c2ccc(O)cc2)cc1)c1ccccc1	none (no result: D1 allo mod)
O=C(OC(C(=O)NCC1CCCO1)c1ccccc1F)c1ccco1 (configuration not stated)	none (no result: D1 allo mod)
CN1c2ccccc2C(O)=C(C(=O)Nc2ccccc2)S1(=O)=O	CYP2C9 inh 76 (no result: D1 allo mod)
N#CCSc1nnc(COc2ccc3ccccc3c2)o1	CYP2C19 inh 57
O=C(CCCCCN1C(=O)c2ccccc2C1=O)Nc1ccc(F)cc1	none (no result: CYP2C19 inh, CYP2C9 inh, D1 allo mod, CYP2C9 activ, CYP2C19 act)
O=C(CN1C(=O)c2cccc3cccc1c23)NCc1cccnc1	CYP2C19 inh 82.7
Cc1cc(-n2nc(C)cc2C)nc(NS(=O)(=O)c2ccccc2Cl)n1	CYP2C9 inh 52 (no result: D1 allo mod)
CSc1sc(C(=O)O)c2c1C(=O)CCC2	DAT uptake mod -2.3 (no result: D1 allo mod)
CC1OC(Oc2ccc3ccc(=O)oc3c2-c2c(O)ccc3cc(Oc4ccc5ccc(=O)oc5c4)c(=O)oc23)C(O)C(O)C1O (configuration not stated)	none (no result: CYP2C19 inh, CYP2C9 inh, D1 allo mod, CYP2C9 activ, CYP2C19 act)
Cc1ccc(S(=O)(=O)NCc2cn3c(C)csc3n2)cc1	none (no result: D1 allo mod)
CCOC(=O)/C=C1\SCC(=O)N1Cc1nnc(-c2ccccc2Br)o1	CYP2C19 inh 76, CYP2C9 inh 72 (no result: D1 allo mod)
O=C(Oc1ccccc1)c1ccccc1OS(=O)(=O)c1ccccc1	CYP2C9 inh 58.7 (no result: D1 allo mod)
Cc1cc(C)c(S(=O)(=O)NCc2cn3c(C)csc3n2)cc1C	none
CC(=O)Nc1ccc(NC(=O)CN(c2ccc(F)cc2)S(=O)(=O)c2ccc3c(c2)OCCO3)cc1	none (no result: D1 allo mod)
COc1ccc(CC(=O)Nc2nc3ccccc3s2)cc1S(=O)(=O)N1CCOCC1	CYP2C19 inh 76, CYP2C9 inh 64 (no result: DAT uptake mod)
O=C(O)c1ccc(N2C(=O)C3ON(c4ccccc4)C(c4ccccc4F)C3C2=O)cc1 (configuration not stated)	CYP2C19 inh 52
CC1NC2(C(=O)N(Cc3ccccc3)c3ccccc32)C2C(=O)N(c3ccccc3)C(=O)C12 (configuration not stated)	none
O=C(NCCCn1ccnc1)C(F)(F)C(F)(F)C(=O)NCCCn1ccnc1	CYP2C9 inh 98
Nc1nnc(SCCOc2ccccc2)s1	CYP2C19 inh 87.2, CYP2C9 inh 62.8
COc1cc(C)c(Cl)cc1S(=O)(=O)NCC1CCCO1 (configuration not stated)	CYP2C19 inh 94
COC(=O)C(Cc1ccccc1)NS(=O)(=O)c1ccccc1Br (configuration not stated)	none (no result: CYP2C19 inh, CYP2C9 inh, D1 allo mod, CYP2C9 activ, CYP2C19 act)
CCOc1ccc(S(=O)(=O)NCC(=O)N(C)Cc2cccnc2)cc1	none (no result: D1 allo mod)
O=C(CC1COc2ccccc2O1)NCCc1ccccc1 (configuration not stated)	CYP2C19 inh 54 (no result: D1 allo mod)
CC(Oc1ccc(F)cc1)C(=O)Nc1ccc2ccccc2c1 (configuration not stated)	none (no result: D1 allo mod)
CCn1ccnc1C(O)c1cccc(OC)c1OC (configuration not stated)	none (no result: D1 allo mod)
COc1ccc(-c2nnc3ccc(SCC(=O)N4CCN(c5ccccc5)CC4)nn23)cc1OC	none (no result: CYP2C19 inh, CYP2C9 inh, DAT uptake mod, CYP2C9 activ, CYP2C19 act)
Cc1ccc(-n2c(SCC(N)=O)nc3c([nH]c4ccccc43)c2=O)cc1	CYP2C9 inh 78.6, D1 allo mod -4.08
CSCC[C@H](NC(=O)OC(C)(C)C)c1nnc(SCc2cccc(F)c2)o1	CYP2C19 inh 80, CYP2C9 inh 69
